From PubChem BioAssay (NCI)
This is part of a sample that, as a whole, favours compounds with a hit. Of some 79,000 tested, about 15% had one in any assay. Rule as the data show it: active = growth inhibition above about 70%; inactive = the rest.

Tests used:
[1] = NCI Yeast Anticancer Drug Screen. Data for the rad50 strain (AID 155);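 also: 0% = growth of vehicle-only cultures of the same strain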; conditions: S. cerevisiae rad50 strain growth inhibition; at 50.0 µM; active compounds read high
Method in brief: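 Vehicle-treated cultures provide the reference for the growth inhibition reported for compound-exposed, repair-deficient yeast.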

[2] = NCI Yeast Anticancer Drug Screen. Data for the mec2-1 strain (AID 157); conditions: S. cerevisiae mec2-1 strain, at 50.0 µM, active compounds read high
Method in brief: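 Using mec2-1 yeast: add compound, measure growth, express inhibition versus vehicle-treated cultures.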

[3] = NCI Yeast Anticancer Drug Screen. Data for the sgs1 mgt1 strain (AID 161);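 also: 0% = growth of cultures given vehicle only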; conditions: S. cerevisiae sgs1 mgt1 strain, at 50.0 µM, active compounds read high
Method in brief: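 This yeast growth screen uses a strain with defined DNA-repair lesions; compound-treated growth is compared with vehicle-treated growth.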

[4] = NCI Yeast Anticancer Drug Screen. Data for the cln2 rad14 strain (AID 165);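 also: 0% = growth equal to vehicle treated cultures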; conditions: S. cerevisiae cln2 rad14 strain, at 50.0 µM, active compounds read high
Method in brief: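 Yeast strain cln2 rad14, bearing defects in cell cycle control and DNA repair, serves as the test system; values reflect growth inhibition compared with vehicle.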

[5] = NCI Yeast Anticancer Drug Screen. Data for the bub3 strain (AID 167); conditions: S. cerevisiae bub3 mutant strain, at 50.0 µM, active compounds read high
Method in brief: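 Mutant yeast screening strain plus compound; vehicle-treated cultures serve as the 0% inhibition reference.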

[6] = NCI Yeast Anticancer Drug Screen. Data for the mlh1 rad18 strain (AID 175); conditions: S. cerevisiae mlh1 rad18 strain growth inhibition; at 50.0 µM; active compounds read high
Method in brief: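 Steps: expose repair-defective yeast to compound; measure growth; express inhibition against vehicle-treated controls.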

Measured: growth inhibition

Cc1ccc(CN2CCCCC2)o1
inactive: [1] 16.6% | [2] 3.2% | [3] 0.2% | [4] 1.1% | [5] 2.05% | [6] 7.5%

CCCCCCCCCCCCCCCCOCC(O)CO (configuration not stated)
inactive: [1] -8.55% | [2] -29.2% | [3] 1.25% | [4] -5.65% | [5] -17.1% | [6] -56.9%

CC(=O)OC1=NCC(OC(C)=O)=NC1
inactive: [1] 5.2% | [2] 13.9% | [3] 2.25% | [4] -16.9% | [5] 2.65% | [6] 6.5%

O=C(Nc1ccccc1Cl)Oc1ccc(C(=O)c2ccccc2)cc1
inactive: [1] -0.3% | [2] -13.3% | [3] 30.2% | [4] 19.9% | [5] 16.9% | [6] 13.2%

CCCCCCC1=CCCC1=O
inactive: [1] -3.5% | [2] -25.4% | [3] -3.35% | [4] -3.6% | [5] 2.55% | [6] 11.5%

O=C(O)CC(CC(=O)O)c1ccc(F)cc1
inactive: [1] -2% | [2] 0.95% | [3] -10.2% | [4] -2.35% | [5] 2.05% | [6] -8.5%

Cc1csc2nc(-c3ccncc3)cn12
inactive: [1] 10.7% | [2] 10.1% | [3] -14% | [4] 1.4% | [5] 37.1% | [6] 23.1%

O=C(O)c1ccccc1NC(=O)C1CCCCC1
inactive: [1] 10.1% | [2] 6.8% | [3] 16.3% | [4] 0.85% | [5] -6.55% | [6] 14.5%

O=C(N/N=C/c1c(O)ccc2ccccc12)c1ccccc1
inactive: [1] 29% | [2] 11.3% | [3] 42.1% | [4] 5% | [5] 16.1% | [6] 26.4%

O=C1N=C2C=CC=CN2CC1O (configuration not stated)
inactive: [1] -0.4% | [2] -11.2% | [3] -7.7% | [4] -13.2% | [5] 11.5% | [6] 15.3%

COC(=O)NN(C(=O)OC)C12CCCC1N(C(=O)OC)N(C(=O)OC)c1c2ccc2ccccc12 (configuration not stated)
inactive: [1] 32.1% | [2] -1.55% | [3] 0.6% | [4] -4.9% | [5] 1.9% | [6] 6.75%

COc1cc(Nc2nc3ccccc3nc2C(=O)O)cc(OC)c1OC
inactive: [1] -26.2% | [2] -9.45% | [3] -16.1% | [4] 2.5% | [5] 16.9% | [6] -45.4%

CCCS(=O)(=O)CCC(=O)c1ccccc1
inactive: [1] -4% | [2] -7.9% | [3] -9% | [4] -13.8% | [5] 0.85% | [6] 2.7%

CC1(C)C(=O)CC1C(=O)O (configuration not stated)
inactive: [1] 4.55% | [2] -0.25% | [3] -0.45% | [4] 12.3% | [5] 7.5% | [6] 8.75%

Cc1ccccc1NC(=S)NN
inactive: [1] 22.2% | [2] 14.7% | [3] 14.1% | [4] 16.6% | [5] 11.9% | [6] 12.3%

C=CCc1cc(Br)ccc1O
inactive: [1] 20.7% | [2] 5.9% | [3] -9.85% | [4] 11.1% | [5] -17.4% | [6] 33.5%

CC(O)C1OC(n2cnc3c(=O)[nH]cnc32)C(O)C1O (configuration not stated)
inactive: [1] -9.45% | [2] -24.9% | [3] -0.65% | [4] -0.85% | [5] -7.05% | [6] -22.9%

CCOc1nc(N)nc(C)c1N=Nc1ccccc1C
inactive: [1] 18.8% | [2] 18.1% | [3] 5.7% | [4] -12.5% | [5] 12.2% | [6] 15.7%

Nc1cc(=O)[nH]c(NCCCC(N)C(=O)O)n1 (configuration not stated)
inactive: [1] 5.95% | [2] 8.8% | [3] 6.55% | [4] -15.7% | [5] 0.85% | [6] 8.9%

Cc1ccccc1/C1=C/CCCCCC1
inactive: [1] -8.1% | [2] 11.3% | [3] -10.4% | [4] -21.6% | [5] 19.5% | [6] -5.05%

CCC1=NC(C(F)(F)F)(C(F)(F)F)N=C(N2CCOCC2)O1
inactive: [1] 23.8% | [2] 6.15% | [3] 9.2% | [4] 14.4% | [5] 22.4% | [6] 2.2%

O=C(c1ccccc1)c1ccc(Cl)c(Cl)c1
inactive: [1] -5.3% | [2] -23.3% | [3] 2.05% | [4] -55.5% | [5] 6.65% | [6] -8.05%

Nc1nc(CCC(=O)Nc2cccc(C(F)(F)F)c2)cc(-c2cccc3ccccc23)n1
inactive: [1] -15.2% | [2] 17.4% | [3] 29.1% | [4] 0.8% | [5] 23.1% | [6] 2.3%

CN(C)N=Nc1ccc(C(=O)NC(Cc2ccccc2)C(=O)O)cc1 (configuration not stated)
inactive: [1] 1.45% | [2] -4.1% | [3] 3.2% | [4] 0.55% | [5] 3.3% | [6] 6.45%

O=C1OCC2Cc3ccccc3C(c3ccccc3)=C12 (configuration not stated)
inactive: [1] -3.85% | [2] -6.3% | [3] -1.3% | [4] -31.5% | [5] 11.3% | [6] -1%

COc1ccc(C2CC(c3ccccc3)=NN2c2ccccc2)cc1 (configuration not stated)
inactive: [1] 0.75% | [2] -14.4% | [3] 5.85% | [4] -7.55% | [5] 4.85% | [6] 7.95%

CC(=O)c1c[nH]cc1CO
inactive: [1] -1.7% | [2] 7.8% | [3] 8.85% | [4] 11.3% | [5] 11.6% | [6] -7.75%

COc1cc(C=O)cc(O)c1O
inactive: [1] 11.8% | [2] 3.05% | [3] -10.6% | [4] -19.2% | [5] -1.9% | [6] -0.6%

CCC(C(=O)NC(C)c1ccc(-c2ccccc2)cc1)c1ccccc1 (configuration not stated)
inactive: [1] 5.1% | [2] 7.55% | [3] 10% | [4] 13.2% | [5] 12.5% | [6] -4.7%

CCc1nc(N)nc(N)c1-c1ccc(N(CC)Cc2ccccc2)c([N+](=O)[O-])c1
inactive: [1] 7.35% | [2] -3.05% | [3] -6.05% | [4] 7.5% | [5] 3.4% | [6] -3.85%

O=C1CSC(c2c(F)cccc2Cl)N1c1nncs1 (configuration not stated)
inactive: [1] 9.4% | [2] -2% | [3] 31.4% | [4] 13% | [5] 29.6% | [6] 10%

Nc1nc(Cc2ccccc2)nc2[nH]ncc12
inactive: [1] 3.85% | [2] 6.3% | [3] 3.2% | [4] -18.5% | [5] -8.9% | [6] -1.6%

CCCCC(CC)OC(=O)c1cccc(C)c1 (configuration not stated)
inactive: [1] 9.15% | [2] 2.25% | [3] 17.8% | [4] -7.4% | [5] -0.05% | [6] 7.1%

COC(=O)CCC(C)C1CCC2C3CCC4CC5CCC4(C)C3(O5)C(Br)C(Br)C12C (configuration not stated)
inactive: [1] -11.8% | [2] -48.1% | [3] -32.5% | [4] -33% | [5] -25.5% | [6] -4.8%

O=C(Cl)CN1C(=O)c2ccccc2C1=O
inactive: [1] -12.1% | [2] -24% | [3] -14.5% | [4] -14.3% | [5] -12.3% | [6] -0.25%

COc1ccc(C2(C)C=C(C)C=C(C)C2=O)cc1 (configuration not stated)
inactive: [1] -5.1% | [2] 2.9% | [3] -12.2% | [4] -15.9% | [5] -9.65% | [6] 7.75%

CCOC(=O)c1ccc2c(c1)C(C)(SC)C(=O)N2 (configuration not stated)
inactive: [1] -12.7% | [2] 0.7% | [3] -2.85% | [4] 4.65% | [5] -6.55% | [6] -1.35%

COc1ccc(N2NC(c3ccccc3)(c3ccccc3)C(C)C2=O)cc1 (configuration not stated)
inactive: [1] 48.2% | [2] 17.1% | [3] 40.4% | [4] 5.2% | [5] 51.2% | [6] 40.1%

COC(=O)CCc1ccc(C2CO2)cc1 (configuration not stated)
inactive: [1] -1.4% | [2] 6.15% | [3] -9.5% | [4] -0.2% | [5] -11.2% | [6] 10.3%

CC(=O)C(C)(C)Cc1cc(C(C)(C)CC=O)on1
inactive: [1] -2.25% | [2] -0.8% | [3] -12.4% | [4] 5.35% | [5] 29.1% | [6] 4.95%

Cc1ccc(S(=O)(=O)N(C)C)cc1NC1=NCCO1
inactive: [1] -2.55% | [2] 5.75% | [3] 7.85% | [4] -40.4% | [5] -1% | [6] -2.6%

Cc1ccc(S(=O)(=O)N(CC(O)c2ccccc2)CC(O)c2ccccc2)cc1 (configuration not stated)
inactive: [1] -3.95% | [2] -1.7% | [3] -18.2% | [4] 3.5% | [5] 3.95% | [6] -8%
